# Whole data set: some 2,900 compounds, median “NF-kB SEAP reporter activity, fold change vs agonist alone” near 0.99, cut for the highest 2% near 2.6. Many of the other results were omitted from the sample, so the highest values are more common in it than they were.
# What was measured:
# RAW-Dual [1] = assay: NF-kB SEAP reporter activity, fold change vs agonist alone; higher = enhanced NF-kB activity; conditions: library stock concentration (final ~1000-fold dilution): 10 mM
# Summary of the method: (§1)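 Library stock was pin-tooled at 50 nL into 384-well plates of RAW-Dual macrophages (50,000 cells/well, DMEM), followed 1 h later by a PRR agonist, and the cells were kept at 37 °C, 5% CO2. Supernatant collected after 20 hours was read for IRF by QuantiLuc luminescence and for NF-κB by QuantiBlue absorbance at 620 nm. Reporter activity is fold change over agonist-alone wells, and a well counted as cytotoxic when its IncuCyte confluency was below 70% of agonist controls in both mask sets.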
# RAW-Dual [2] = assay: NF-kB SEAP reporter activity, fold change vs agonist alone; cytotoxicity flag (confluency mask): not cytotoxic; higher = enhanced NF-kB activity
# Summary of the method: as §1
# RAW-Dual [3] = assay: NF-kB SEAP reporter activity, fold change vs agonist alone; cytotoxicity flag (confluency mask): cytotoxic (confluency <70% of control); higher = enhanced NF-kB activity
# Summary of the method: as §1
# [4] = cytotoxicity flag (confluency mask): not cytotoxic, agonist: Imiquimod (TLR7) […]
# [5] = cytotoxicity flag (confluency mask): not cytotoxic, agonist: MPLA (TLR4) […]
# [6] = agonist: ODN 1826 (TLR9) 0.5 ug/mL
# [7] = agonist: Pam2CSK4 (TLR2/6) 0.1 ug/mL
# [8] = agonist: Pam3CSK4 (TLR2/1) 0.1 ug/mL
smiles,measurement,setting,value
COC(=O)c1ccc(O)c(O)c1,NF-kB SEAP reporter activity,RAW-Dual [1]; [4],0.731
same,NF-kB SEAP reporter activity,RAW-Dual [1]; [5],1.17
COC(=O)c1ccc(O)c(O)c1 (library stock concentration (final ~1000-fold dilution): 10 mM),NF-kB SEAP reporter activity,RAW-Dual [2]; agonist: LPS (TLR4) 0.1 ug/mL,0.81
same,NF-kB SEAP reporter activity,RAW-Dual [2]; [6],0.654
same,NF-kB SEAP reporter activity,RAW-Dual [2]; [7],0.603
same,NF-kB SEAP reporter activity,RAW-Dual [2]; [8],0.553
Cn1cc(C2=C(c3cccc(N)c3)C(=O)NC2=O)c2ccccc21 (library stock concentration (final ~1000-fold dilution): 10 mM),NF-kB SEAP reporter activity,RAW-Dual [2]; agonist: LPS (TLR4) 0.1 ug/mL,1.83
same,NF-kB SEAP reporter activity,RAW-Dual [2]; [6],2.18
same,NF-kB SEAP reporter activity,RAW-Dual [2]; [7],1.59
same,NF-kB SEAP reporter activity,RAW-Dual [2]; [8],2.2
CS(=O)(=O)O.Cn1cc(C2=C(c3cn(CCCSC(=N)N)c4ccccc34)C(=O)NC2=O)c2ccccc21,NF-kB SEAP reporter activity,"RAW-Dual [1]; cytotoxicity flag (confluency mask): cytotoxic (confluency <70% of control), agonist: Imiquimod (TLR7) […]",0.13
same,NF-kB SEAP reporter activity,"RAW-Dual [1]; cytotoxicity flag (confluency mask): cytotoxic (confluency <70% of control), agonist: MPLA (TLR4) […]",0.222
Cn1cc(C2=C(c3ccc(Cl)cc3Cl)C(=O)NC2=O)c2ccccc21 (library stock concentration (final ~1000-fold dilution): 10 mM),NF-kB SEAP reporter activity,RAW-Dual [2]; agonist: LPS (TLR4) 0.1 ug/mL,3.23
same,NF-kB SEAP reporter activity,RAW-Dual [2]; [6],2.04
same,NF-kB SEAP reporter activity,RAW-Dual [2]; [7],1.49
same,NF-kB SEAP reporter activity,RAW-Dual [2]; [8],2.34
Cn1cc(C2=C(c3ccc(Cl)cc3Cl)C(=O)NC2=O)c2ccccc21,NF-kB SEAP reporter activity,RAW-Dual [1]; [4],1.58
same,NF-kB SEAP reporter activity,RAW-Dual [1]; [5],1.99
Cn1cc(C2=C(c3cccc(N)c3)C(=O)NC2=O)c2ccccc21,NF-kB SEAP reporter activity,RAW-Dual [1]; [4],1.55
same,NF-kB SEAP reporter activity,RAW-Dual [1]; [5],1.7
CS(=O)(=O)O.Cn1cc(C2=C(c3cn(CCCSC(=N)N)c4ccccc34)C(=O)NC2=O)c2ccccc21 (library stock concentration (final ~1000-fold dilution): 10 mM),NF-kB SEAP reporter activity,RAW-Dual [3]; agonist: LPS (TLR4) 0.1 ug/mL,0.173
same,NF-kB SEAP reporter activity,RAW-Dual [3]; [6],0.185
same,NF-kB SEAP reporter activity,RAW-Dual [3]; [7],0.0599
same,NF-kB SEAP reporter activity,RAW-Dual [3]; [8],0.138
COc1cc2c3cc1Oc1c(OC)c(OC)cc4c1C(Cc1ccc(O)c(c1)Oc1ccc(cc1)CC3N(C)CC2)N(C)CC4.Cl.Cl (stereo unspecified),NF-kB SEAP reporter activity,RAW-Dual [1]; [4],0.379
same,NF-kB SEAP reporter activity,RAW-Dual [1]; [5],1.37
COc1cc2c3cc1Oc1c(OC)c(OC)cc4c1C(Cc1ccc(O)c(c1)Oc1ccc(cc1)CC3N(C)CC2)N(C)CC4.Cl.Cl (stereo unspecified) (library stock concentration (final ~1000-fold dilution): 10 mM),NF-kB SEAP reporter activity,RAW-Dual [2]; agonist: LPS (TLR4) 0.1 ug/mL,1.44
same,NF-kB SEAP reporter activity,RAW-Dual [2]; [6],0.2
same,NF-kB SEAP reporter activity,RAW-Dual [2]; [7],1.08
same,NF-kB SEAP reporter activity,RAW-Dual [2]; [8],1.19
CC1(C)SC2C(NC(=O)C(N)c3ccccc3)C(=O)N2C1C(=O)OCOC(=O)C1N2C(=O)CC2S(=O)(=O)C1(C)C (stereo unspecified) (library stock concentration (final ~1000-fold dilution): 10 mM),NF-kB SEAP reporter activity,RAW-Dual [2]; agonist: LPS (TLR4) 0.1 ug/mL,1.06
same,NF-kB SEAP reporter activity,RAW-Dual [2]; [6],0.886
same,NF-kB SEAP reporter activity,RAW-Dual [2]; [7],1.16
same,NF-kB SEAP reporter activity,RAW-Dual [2]; [8],0.993
CC1(C)SC2C(NC(=O)C(N)c3ccccc3)C(=O)N2C1C(=O)OCOC(=O)C1N2C(=O)CC2S(=O)(=O)C1(C)C (stereo unspecified),NF-kB SEAP reporter activity,RAW-Dual [1]; [5],1.07
CC(Oc1ccc2c(c1)OCCn1cc(-c3ncnn3C(C)C)nc1-2)C(N)=O (stereo unspecified),NF-kB SEAP reporter activity,RAW-Dual [1]; [4],0.585
same,NF-kB SEAP reporter activity,RAW-Dual [1]; [5],1.4
Cc1nc(-c2cn3c(n2)-c2ccc(-c4cnn(C(C)(C)C(N)=O)c4)cc2OCC3)n(C(C)C)n1 (library stock concentration (final ~1000-fold dilution): 10 mM),NF-kB SEAP reporter activity,RAW-Dual [2]; agonist: LPS (TLR4) 0.1 ug/mL,2.74
same,NF-kB SEAP reporter activity,RAW-Dual [2]; [6],1.31
same,NF-kB SEAP reporter activity,RAW-Dual [2]; [7],0.996
same,NF-kB SEAP reporter activity,RAW-Dual [2]; [8],1.15
CC(Oc1ccc2c(c1)OCCn1cc(-c3ncnn3C(C)C)nc1-2)C(N)=O (stereo unspecified) (library stock concentration (final ~1000-fold dilution): 10 mM),NF-kB SEAP reporter activity,RAW-Dual [2]; agonist: LPS (TLR4) 0.1 ug/mL,2.07
same,NF-kB SEAP reporter activity,RAW-Dual [2]; [6],1.1
same,NF-kB SEAP reporter activity,RAW-Dual [2]; [7],0.894
same,NF-kB SEAP reporter activity,RAW-Dual [2]; [8],1.41
Cc1nc(-c2cn3c(n2)-c2ccc(-c4cnn(C(C)(C)C(N)=O)c4)cc2OCC3)n(C(C)C)n1,NF-kB SEAP reporter activity,RAW-Dual [1]; [4],0.619
same,NF-kB SEAP reporter activity,RAW-Dual [1]; [5],1.84
OCC1OC(c2ccc(F)c(Cc3cc4ccccc4s3)c2)C(O)C(O)C1O (stereo unspecified) (library stock concentration (final ~1000-fold dilution): 10 mM),NF-kB SEAP reporter activity,RAW-Dual [2]; agonist: LPS (TLR4) 0.1 ug/mL,1.07
same,NF-kB SEAP reporter activity,RAW-Dual [2]; [6],0.948
same,NF-kB SEAP reporter activity,RAW-Dual [2]; [7],1.15
same,NF-kB SEAP reporter activity,RAW-Dual [2]; [8],1.17

# From the supplement of paper PMC10037445
